Results as given in PubChem BioAssay AID493179 (National Center for Advancing Translational Sciences (NCATS), 2011).
Results filed as inconclusive are left out. Activity calls are given as the source filed them. The call rests on the fitted dose curve; in most records, active means well fitted inhibition curve with a large enough effect; inconclusive means small, poorly fitted or top-dose-only effect; inactive means flat fitted curve, though single readings scatter.

Assay: Secondary Assay for General miRNAs Modulators and/or Inhibitors/Activators of miR-21: miR-30 Firefly Luciferase Assay for second round cherrypicks
Conditions: HeLa miR-30 FLuc reporter, luminescence, 48 h; series mostly up to 38.3 µM
Excerpt: MLPCN Grant: 1 R21 NS059478-01 Assay Provider: Qihong Huang, The Wistar Institute NCGC Assay Overview: MicroRNAs (miRNAs) are endogenously encoded small (~20-25 nucleotides), nonprotein-coding RNAs that are involved in post-transcriptional repression of target messenger RNAs (mRNAs) (Le and Hannon, 2004). Estimated to be involved in the regulation of 30% of all protein-coding mRNAs (Filipowicz et al., 2008), miRNAs play a significant role in many biological processes including cellular differentiation and tissue development (Ghildiyal and Zamore, 2009). […] Compounds active in the miR-21 FLuc assay were clustered using Leadscope and active chemical series were prioritized based on chemical properties, potential for medicinal chemistry optimization, and SAR. Within each chemical series, representative compounds were re-acquired to test for activity in a secondary assay based on the quality of their CRC, efficacy, and potency. The secondary assay to determine if compounds active in the miR-21 FLuc assay were potentially specific for miR-21 and were not general modulators of the miRNA pathway was another cell-based FLuc reporter gene assay, this time targeting miR-30. Compounds found active in both the miR-21 FLuc and miR-30 FLuc assays are not considered miR-21 specific compounds, and may be general miRNA modulators.
NCGC Assay Protocol Summary: Reagents: HeLa cells stably expressing firefly luciferase (FLuc) under the control of a CMV promoter (upstream) and a miR-30 binding sequence directly downstream of the gene. These cells also stably express miR-30. Control compounds used were compound C3 (provided by collaborator), N6-phenyladenosine (MP Biomedicals, 0215379625), and DMSO. Assay Summary: 6uL of HeLa miR-30-FLuc cells in assay buffer (DMEM, Invitrogen #21063-029; 10% FBS, HyClone #SH30071.03) were dispensed at 1000cells/well (1.7 x 10^5 cells/mL) into Greiner solid-white TC-treated 1536-well plates using a Multidrop Combi (Thermo Fisher Scientific). Plates were incubated for one hour at 37 degree Celsius, 95% humidity, 5% CO2. These assay plates were then treated with 23nL of compound or DMSO using a Kalypsys pin tool, which allows for delivery of a 24-point titration of each compound to the assay plate, with a final compound concentration ranging from approximately 40uM to 5pM. Assay plates were then incubated for 48 hours. After incubation, plates were allowed to come to RT for one hour prior to delivery of 3uL of 3X luciferase detection reagent. After a 15 minute incubation to allow for cell lysis, luciferase activity was measured using a ViewLux CCD imager (PerkinElmer), with an average exposure time of 2-12 seconds. Keywords: NIH Roadmap, MLPCN, MLSMR, qHTS, miR-21, miR-30, microRNA, firefly luciferase, FLuc.

| SMILES | Potency |
| --- | --- |
| CC(=O)N1CCc2cc(CNC(=O)Cc3ccc(F)cc3)ccc21 | 10 µM (active) |
| Cc1ccc(NC(=O)c2ccc(-c3ccccc3)s2)cc1 | 5.04 µM (active) |
| COc1ccc(CNc2nc(-c3ccco3)nn2C(=O)c2ccccc2Cl)cc1 | 22.5 µM (active) |
| CCC(C)C(=O)N1CCCC(c2nc(-c3cccs3)no2)C1 (stereo not given) | 6.34 µM (active) |
| C/C(=N/NC(=O)c1ccccc1)c1ccc(NC(=O)C(F)(F)F)cc1 | inactive |
| CCC(C)NC(=O)CCCn1c(=O)c2cccn2c2ccccc21 (stereo not given) | inactive |
| CCCCc1nn2c(=O)cc(COC(=O)c3cccc(NC(=O)c4cccc(C)c4)c3)nc2s1 | 4 µM (active) |
| COCCNC(=O)c1ccc2c(c1)ncn2-c1ccc(F)c(F)c1 | 22.5 µM (active) |
| O=C(NC1CCCCCC1)C1CCN(C(=O)N2CCOc3ccc(Cl)cc32)CC1 | inactive |
| Cc1cccc(NC(=O)Nc2ccc(Br)cc2)n1 | 4.49 µM (active) |
| CCOCCCNC(=O)c1cc2c(=O)n3ccccc3nc2s1 | 11.3 µM (active) |
| CN(c1ccccc1)S(=O)(=O)c1nnc(NC(=O)c2ccco2)s1 | inactive |
| Cc1ccc(-n2ncc3c(Nc4ccc5c(c4)OCCO5)ncnc32)cc1Cl | 10 µM (active) |
| CC(=O)O[C@H]1C[C@@]2(C)[C@@H](C[C@@H](O)[C@H]3[C@@]4(C)CC[C@@H](O)[C@@H](C)C4CC[C@@]32C)/C1=C(\CCC=C(C)C)C(=O)O (stereo not given in full) | inactive |
| Cc1ccc2nc(-c3ccc(NC(=O)c4ccc(S(C)(=O)=O)cc4)cc3)sc2c1 | inactive |
| Cc1ccc(C(=O)Nc2ccc3c(c2)ncn3C)cc1 | 2.83 µM (active) |
| Cc1ccc(-c2cc(C(=O)NCC3CCCO3)no2)cc1 (stereo not given) | 3.56 µM (active) |
| CCOC(=O)C1CCN(C(=O)c2ccc(-n3ccc4ccccc43)s2)CC1 | 11.3 µM (active) |
| Cc1ccc2c(Cl)c(C(=O)Nc3ccc4c(c3)OCO4)sc2c1 | 1.59 µM (active) |
| Cc1cc(C)c2c(N)c(C(=O)Nc3ccccc3C(F)(F)F)sc2n1 | 11.3 µM (active) |

| SMILES | Potency |
| --- | --- |
| Cc1cc(N2CCN(C)CC2)nc2ccc(NC(=O)c3ccccc3F)cc12 | 10 µM (active) |
| CCc1cc(C(=O)Nc2ccccc2)cs1 | 2.83 µM (active) |
| CC(C)(C)C1CCc2nc(NC(=O)Cc3ccc(Cl)cc3)sc2C1 (stereo not given) | inactive |
| Cc1ccccc1OCc1nc2c3cnn(-c4ccccc4F)c3ncn2n1 | 20 µM (active) |
| Cc1ccccc1NC(=O)c1cc2c([nH]c1=O)CC(C)(C)CC2=O | 0.634 µM (active) |
| CC(=O)c1ccc(Oc2ncnc3c2oc2ccccc23)cc1 | 3.18 µM (active) |
| CC(c1ccccn1)N(C)C(=O)c1ccc2nc(Cc3cccc(Cl)c3)oc2c1 (stereo not given) | 6.34 µM (active) |
| CN(C)c1ccc(CNC(=O)C2COc3ccccc3C2)cc1 (stereo not given) | inactive |
| CCC(=O)Nc1sc(C(=O)Nc2ccccc2)c(C)c1C(=O)OC | 11.3 µM (active) |
| CCCOc1ccc(OC(=O)c2ccc(-c3ccc(CCC)cn3)cc2)cc1 | 1.59 µM (active) |
| CCCCN1CCc2c([nH]c3ccccc23)C1=O | 11.3 µM (active) |
| O=C(Nc1sc2c(c1C(=O)NCc1ccco1)CCCC2)c1cc(=O)c2ccccc2o1 | 7.11 µM (active) |
| COc1ccc(Nc2nc(C)c3ccccc3n2)cc1 | 11.3 µM (active) |
| CCc1ccc(C(=O)NCc2cccs2)s1 | 20 µM (active) |
| Cc1ccccc1C(=O)Nc1nnc(-c2ccco2)o1 | 12.6 µM (active) |
| CCOC(=O)c1cccc(NC(=O)c2cc(CN3CCCC3)on2)c1 | 4.49 µM (active) |
| COc1ccccc1N1CCN(C(=O)c2nc(-c3ccc(C)cc3)n3c2CCCCC3)CC1 | inactive |
| CC(C)(C)CC(=O)Nc1nnc(-c2cccs2)s1 | 5.04 µM (active) |
| CC(C)c1cc(C(=O)Nc2cccnc2)no1 | 3.56 µM (active) |
| CCC(CC)C(=O)Nc1nnc(S(=O)(=O)N2CCCCCC2)s1 | inactive |
